Source: PubChem BioAssay (National Center for Advancing Translational Sciences (NCATS))
G9a inh: blocks human histone lysine methyltransferase G9a. Q96KQ7. G9a H3K9 monomethylation, AlphaScreen, 2 h. Potency, µM (highest dose often 102 µM), inactives show at the top dose activity, negative = inhibition, actives largely listed as inhibitors. actives 8.8% (n = 350,000). AID 504332; also: % is scaled to controls: 0 for no effect and ±100 for the full control effect; nearly all actives have a fitted effect of over 75% in size
Target sequence (Q96KQ7 913-1193 limits assumed): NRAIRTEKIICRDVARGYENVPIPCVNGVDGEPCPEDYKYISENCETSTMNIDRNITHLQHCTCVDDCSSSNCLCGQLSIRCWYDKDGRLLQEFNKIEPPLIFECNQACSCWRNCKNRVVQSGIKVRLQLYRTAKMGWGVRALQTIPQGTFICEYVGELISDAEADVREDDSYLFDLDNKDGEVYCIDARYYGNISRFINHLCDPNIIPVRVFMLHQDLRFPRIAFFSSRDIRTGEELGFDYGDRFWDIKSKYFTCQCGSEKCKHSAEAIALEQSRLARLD
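Quantitative HTS format: methyltransferase activity on a biotin-tagged H3K9 peptide is measured by AlphaScreen, using a rabbit anti-monomethyl-H3K9 antibody with streptavidin donor and anti-IgG acceptor beads. Final levels are 20 nM enzyme, 500 nM peptide, 20 uM SAM; 2 h RT.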
HP1b binding inh: HP1-beta chromodomain-methylated histone interaction inhibition | Potency, µM (highest dose often 114 µM), for the others: top-dose activity change, negative = inhibition, most hits filed as inhibitors | AID 540317 | AlphaScreen HP1-beta / biotin-H3K9me3 peptide binding | actives 0.56% (n = 390,000); also: nearly all actives have a fitted effect of over 70% in size
Target sequence (P83916 whole entry, looked up): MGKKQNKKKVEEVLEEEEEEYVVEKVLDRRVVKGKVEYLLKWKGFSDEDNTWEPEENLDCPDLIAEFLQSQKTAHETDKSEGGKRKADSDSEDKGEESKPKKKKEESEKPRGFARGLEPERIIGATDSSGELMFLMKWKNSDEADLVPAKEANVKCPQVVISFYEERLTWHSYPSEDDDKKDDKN
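HP1-beta protein (50 nM final) preincubated 30 min at room temperature with biotinylated H3(1-18)K9me3 peptide (50 nM) in PBS pH 7.4, 0.01% Tween-20, then compound added for 30 min. AlphaScreen streptavidin donor/nickel chelate acceptor beads (10 ug/mL final), 30 min dark, luminescence read.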
L3MBTL1 block: L3MBTL1 (human) inhibition | Q9Y468 | AlphaScreen L3MBTL1–H3K9me1 peptide binding | Potency, µM (doses to about 57.1 µM), without a hit: top-dose activity, negative = inhibition, actives largely listed as inhibitors | actives 0.66% (n = 230,000); also: % is scaled to controls: 0 for no effect and ±100 for the full control effect; nearly all actives have a fitted effect of over 60% in size
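First, the protein-peptide complex forms for 30 min at room temperature (L3MBTL1 50 nM, biotinylated H3K9me1 peptide 75 nM). Next, compounds are pin-transferred and incubated 30 min. Finally, AlphaScreen beads are added and read after 30 min.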
Sfp inh: blocks B. subtilis Sfp PPTase activity. actives 3.5% (n = 310,000). AID 1490. Biochemical Sfp PPTase activity, qHTS. Potency, µM, inactives show largest response in the series, negative = inhibition, most hits filed as inhibitors;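 also: the enzyme is Sfp with the accession as filed and its product quenches rhodamine fluorescence; 0% = enzyme reaction without inhibitor and -100% = no enzyme wells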
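Reaction rates are the 30-min fluorescence difference (ex 525, em 598 nm) in wells containing 15 nM Sfp, 5 uM rhodamine-CoA and 12.5 uM BHQ-2-YbbR at pH 7.6 with 10 mM MgCl2.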
JMJD2A Tudor: inhibitors of human JMJD2A Tudor domain | AlphaScreen JMJD2A-Tudor / H3K4me3 peptide binding | Potency, µM (titrated, usually from 114 µM), inactives show at the top dose activity change, negative = inhibition, hits mostly inhibitors | actives 4.4% (n = 390,000) | AID 504339; also: % is scaled to controls: 0 for no effect and ±100 for the full control effect; nearly all actives have a fitted effect of over 50% in size
BAZ2B inh: inhibitors of human BAZ2B bromodomain; Q9UIF8; AlphaScreen BAZ2B-H3K14Ac peptide displacement; Potency, µM (doses to about 114 µM), for inactives: at the top dose activity change, negative = inhibition, actives largely listed as inhibitors; actives 4.4% (n = 360,000); AID 504333; also: % is scaled to controls: 0 for no effect and ±100 for the full control effect; nearly all actives have a fitted effect of over 60% in size
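BAZ2B 50 nM plus b-H3(5-23)K14Ac 50 nM, PBS pH 7.4/0.01% Tween-20, 30 min RT; compound added (max 110 uM), 30 min RT; streptavidin donor/Ni-chelate acceptor beads 10 ug/mL final, 20 min dark; AlphaScreen read.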
* hit, by the source's call; ? = inconclusive; / = no result given; ! = a repeat was not active; [ ] = remark or other dose. Only some compounds are listed: those with a hit (about 12% of all), similar ones and a draw of the others. Calls follow the shape of the dose curve; as a rule, active = well fitted curve in the direction sought with a large enough effect; inconclusive = small, poorly fitted or top-dose-only effect, or another doubt; inactive = no such curve, though single readings can be large; an effect the other way counts as inactive or inconclusive. Potency is read from the fitted curve at half-maximal effect.

SMILES	G9a inh	HP1b binding inh	L3MBTL1 block	Sfp inh	JMJD2A Tudor	BAZ2B inh
Cc1ccc(Cn2c(=N)n(CC(O)COc3ccccc3)c3ccccc32)cc1 (centres undefined)	?	6%	/	22µM*	-24%	-28%
CCOC(=O)N1CCN(C(=O)CN2C(=O)/C(=C\c3cccc(OC)c3)SC2=S)CC1	/	11%	/	/	-21%	/
COc1ccccc1NC1=C(Cl)C(=O)N(C2CCCCC2)C1=O	45µM*	-14%	-21%	-15%	?	?
CN(/N=C/c1ccccc1O)C(=S)c1ccccc1	/	-5%	-10%	?	?	?
Cc1ccc(-n2c(SCC(=O)NCc3ccco3)nc3nc4c(cc3c2=O)COC(C)(C)C4)cc1	?	27%	-14%	25µM*	-29%	?
CCCSc1ncc(Cl)c(C(=O)Nc2c(C(=O)Nc3ccc(C)cc3)oc3ccccc23)n1	8%[59 µM]	41%	/	/	-11%	1%
COc1ccc(CCNC(=O)c2ccc3c(c2)N(Cc2ccccc2Cl)C(=O)c2ccccc2S3)cc1OC	-28%[59 µM]	32%	/	/	-14%	0%
CC(=O)n1c(-c2ccccc2)c(CO)c2ccccc21	15%	32%	-5%	16%	1%	-8%[57.1 µM]
O=C(O)[C@@H](O)[C@@H](O)[C@H](O)C(=O)CO	25%[59 µM]	/	/	10%	/	/
Nc1nc(N)nc(-c2ccccn2)n1	-44%[59 µM]	22%	?	-8%	50µM*	20µM*
CCN(C(=O)c1cn(CC(C)C)c(=O)c2cc(OC)c(OC)cc12)c1cc(OC)ccc1OC	3%[59 µM]	5%	/	/	-19%	1%
Cc1ccc(C)c(/C(O)=C2\C(=O)C(=O)N(CCCn3ccnc3)C2c2cccnc2)c1 (centres undefined)	?	21%	6%	5%	56µM*	79µM*
O/N=C1/CCc2nonc2/C1=N/O	0.71µM*	13%	/	50µM*	?	10µM*
COc1ccc(-c2onc(C)c2-c2ccccc2)c(O)c1	8%	15%	/	6%	-4%	1%
CCOc1ccc(C(=O)NCc2nc3cccnc3n2Cc2ccc(F)cc2)cc1OCC	2%[59 µM]	26%[57 µM]	/	/	-11%	2%
Oc1ccccc1Nc1nc(-c2ccccc2)c2cc(Cl)ccc2n1	-11%[59 µM]	23%	/	/	-25%	-15%
COc1ccccc1C(=O)N/C(=C\c1ccc(Br)cc1)C(=O)NCC(=O)O	8%[59 µM]	11%	13%	11%	-7%	7%
CCc1ccc(-n2nc(CO)c(C(=O)NCCCCc3ccccc3)n2)cc1	8%[59 µM]	17%	/	/	-12%	2%
Cc1ccccc1OCCCC(=O)Nc1ccc2c(c1)OCO2	20µM*	7%	-7%	-16%	-20%	-9%
O=C1C=C(O)c2ccccc2C1=O	/	/	/	79µM*!	/	/
CC(C)(C)OC(=O)[C@H]1[C@H](c2ccc([N+](=O)[O-])cc2)C2(C(=O)c3ccccc3C2=O)C2c3ccccc3C=NN21 (some centres undefined)	14µM*	-32%	-20%	-15%	?	40µM*
C=C1N(C)c2cc([N+](=O)[O-])c(N)cc2C1(C)C	32µM*	?	/	-12%	?	45µM*
Cc1ccc(N(CC(=O)Nc2ccc(Cl)cc2)S(=O)(=O)c2cccc3nonc23)cc1	?	13%	/	/	?	/
Cc1ccc(-n2nc(CO)c(C(=O)NC(C)CCCc3ccccc3)n2)cc1 (centres undefined)	-24%[59 µM]	10%	/	/	-6%	-2%
O=C(O)c1cccc2c1C(=O)c1cccc3snc-2c13	56µM*	7%	3%	25%	-23%	-19%
Cc1ccc(NC(=O)c2csnn2)c(C)c1	14µM*	63%	4%	4%	-18%[57.1 µM]	4%
CCOC(=O)c1ccc(N2C(=O)c3n[nH]c(-c4cccs4)c3C2c2ccc(O)c(OC)c2)cc1 (centres undefined)	-37%[59 µM]	17%	/	/	-28%	/
Cc1cccc(NC(=O)Cn2c(=O)n(CCCCCC(=O)NCc3ccc4c(c3)OCO4)c(=O)c3sccc32)c1	-1%[59 µM]	30%	/	/	-6%	0%
